Only some compounds are listed: those with a hit (about 7.5% of all), similar ones and a draw of the others.
ELG1 genotoxic – qHTS screen for small molecules that induce genotoxicity in human embryonic kidney (HEK293T) cells expressing luciferase-tagged ELG1; HEK293T ELG1-luciferase reporter, luminescence, 16 h; Potency, µM (highest dose often 46 µM), for inactives: at the top dose activity change, positive = activation, hits mostly activators; 330,000 compounds, 1.3% hits; AID 504466, 2011; further: % of control where 0% means no effect; nearly all actives have a fitted effect of over 60% in size
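DMSO vehicle served as control against compound-treated ELG1-luciferase HEK293T cells; exposure lasted 16 hr at 37 °C and 5% CO2, followed by ONE-Glo luminescence detection after 30 min.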
FLuc modulator – qHTS profiling assay for firefly luciferase inhibitor/activator using purifed enzyme and Km concentrations of substrates (counterscreen for miR-21 project); Luciferin 4-monooxygenase (Photinus pyralis), P08659; Potency, µM (top dose mostly 57.5 µM), inactives show at the highest dose activity change, negative = inhibition, hits mostly inhibitors; 360,000 compounds, 6.9% hits; purified FLuc, Km substrates, luminescence inhibition;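 further: plate controls were vehicle for no effect and reference inhibitor for full effect; nearly all actives have a fitted effect of over 55% in size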
Target sequence (P08659 whole entry, looked up): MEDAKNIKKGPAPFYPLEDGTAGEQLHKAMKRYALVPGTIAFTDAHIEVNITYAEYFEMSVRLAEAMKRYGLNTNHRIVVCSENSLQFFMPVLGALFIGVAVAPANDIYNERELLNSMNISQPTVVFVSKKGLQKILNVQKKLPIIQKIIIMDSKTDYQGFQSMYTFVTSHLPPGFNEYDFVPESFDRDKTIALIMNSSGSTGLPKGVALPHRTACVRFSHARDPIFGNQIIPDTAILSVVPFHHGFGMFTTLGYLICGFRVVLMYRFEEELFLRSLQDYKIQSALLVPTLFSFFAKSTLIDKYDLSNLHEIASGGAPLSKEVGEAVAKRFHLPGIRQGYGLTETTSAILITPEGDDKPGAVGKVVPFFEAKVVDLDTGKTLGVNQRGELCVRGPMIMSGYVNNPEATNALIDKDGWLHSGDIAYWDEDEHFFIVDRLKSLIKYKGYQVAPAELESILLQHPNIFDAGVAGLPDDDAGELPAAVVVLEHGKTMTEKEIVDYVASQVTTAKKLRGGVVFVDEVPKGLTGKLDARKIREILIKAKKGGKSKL
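Purified P. pyralis luciferase, 10 nM final, with Km-level 10 uM D-luciferin and 10 uM ATP in 50 mM Tris acetate pH 7.5, 10 mM Mg acetate, 0.01% Tween-20, 0.05% BSA; 6-point qHTS titration about 60 µM downward; luminescence read.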
NPC1 prom act – qHTS Assay for NPC1 Promoter Activators; 320,000 compounds, 2.4% hits; Huh7 NPC1 promoter luciferase reporter, 24 h; Potency, µM (series often up to 9.22 µM), for inactives: at the top dose activation, usual class: activators; further: % of control where 0% means no effect; nearly all actives have a fitted effect of over 60% in size
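NPC1 promoter–luciferase Huh7 cells; 24 h compound; luminescence.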
Luc counter – Counterscreen for Luciferase (Kinase-Glo TM) Inhibition. Luciferin 4-monooxygenase (Photuris pensylvanica), Q27757. Kinase-Glo luciferase, ATP luminescence, 8 min. Potency, µM (titrated, usually from 38.3 µM), for the others: at the top dose activity change, negative = inhibition, actives largely listed as inhibitors. 200,000 compounds, 0.28% hits. AID 1379, 2008; further: on the % scale 0 is the no-effect control and ±100 the full control effect; nearly all actives have a fitted effect of over 60% in size
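Compounds were added to a substrate mix at pH 7.2 (50 mM imidazole, 10 uM ATP, within the enzyme's linear range), followed by Kinase-Glo detection reagent; luminescence was measured after 8 minutes at ambient temperature.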
Rab9 prom act – qHTS Assay for Rab9 Promoter Activators; 320,000 compounds, 2.8% hits; AID 485297, 2010; Huh7 Rab9 promoter-luciferase reporter, luminescence, 24 h; Potency, µM (series often up to 9.22 µM), for inactives: at the highest dose activation, negative = inhibition, actives largely listed as activators; further: % of control where 0% means no effect; nearly all actives have a fitted effect of over 60% in size
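Stable Rab9-luc Huh7, 1500 cells/well, 2 h settle; cmpd in DMSO, 24 h, 37 °C/5% CO2; luciferase reagent 10 min RT; luminescence.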
SMN2 splice enh – qHTS Assay for Enhancers of SMN2 Splice Variant Expression; HEK293 SMN2-luciferase splicing reporter, luminescence, 30-36 h; Potency, µM (series often up to 46.1 µM), inactives show top-dose activity change, positive = activation, usual class: activators; 210,000 compounds, 2.8% hits; AID 1458, 2008; further: % of control where 0% means no effect; nearly all actives have a fitted effect of over 55% in size
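qHTS luciferase splicing reporter: luminescence rises when SMN2 exon 7 is included in transfected HEK293 cells. Compound exposure lasted 30-36 h at 37C, with 4.5 mM final sodium butyrate as control, followed by a ONE-Glo read.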
Numbers without * were called inactive; [ ] = remark or other dose. The call rests on the fitted dose curve; in most records, active means well fitted curve in the direction sought with a large enough effect; inconclusive means small, poorly fitted or top-dose-only effect, or another doubt; inactive means no such curve, though single readings can be large; an effect the other way counts as inactive or inconclusive. Potency means the concentration at half of the fitted maximal effect.

What do the screens show for `CCOc1ccc(C(=S)NC2CCCCC2)cc1OCC`?
ELG1 genotoxic: -1%; FLuc modulator: inconclusive; NPC1 prom act: 1%; Rab9 prom act: 2%

How did COc1cc2ccccc2cc1C(=O)Nc1ccc(N2CCN(C)CC2)cc1 do in these assays?
ELG1 genotoxic: 14µM*; FLuc modulator: 4.8µM*; NPC1 prom act: inconclusive; Luc counter: -2%; Rab9 prom act: 3.5µM*; SMN2 splice enh: 50%

How did COc1ccc(Cl)cc1NC(=O)c1cnc(N2CCCCC2)c2ccccc12 do in these assays?
FLuc modulator: 7%

How did O=c1[nH]c(=O)n([C@H]2C[C@@H](O)[C@@H](CO)O2)cc1C=CBr do in these assays?
NPC1 prom act: 3%[46.1 µM]; Rab9 prom act: 0%[46.1 µM]

How did C=CCSC1=N/C(=C\c2ccc(C)o2)C(=O)S1 do in these assays?
ELG1 genotoxic: 0%; FLuc modulator: 15µM*; NPC1 prom act: 1%; Luc counter: 1%; Rab9 prom act: -1%; SMN2 splice enh: -16%

How did Cc1ccc(-n2c(=O)c3c(c4cc(C)ccc4n3C)n(CC(=O)Nc3ccc(F)cc3)c2=O)cc1 do in these assays?
FLuc modulator: -2%

How did CSc1ccccc1OCc1cc(C(=O)N(C)Cc2nonc2C)no1 do in these assays?
ELG1 genotoxic: inconclusive; FLuc modulator: 13µM*; NPC1 prom act: 2.2µM*; Rab9 prom act: 2µM*

How did CCOC(=O)Cc1csc(NC(=O)COc2ccc(OC)cc2)n1 do in these assays?
ELG1 genotoxic: 3%; FLuc modulator: 19µM*; NPC1 prom act: -1%; Luc counter: 1%; Rab9 prom act: -2%; SMN2 splice enh: 2%

How did COc1ccccc1N1CCN(C2=Nc3cccc4cccc2c34)CC1 do in these assays?
ELG1 genotoxic: 5%; FLuc modulator: 3.4µM*; NPC1 prom act: inconclusive; Luc counter: 0%; Rab9 prom act: inconclusive

Results for Cc1c(C(=O)NNC(=S)NCc2ccc(Cl)cc2)oc2ccccc12 ?
ELG1 genotoxic: -12%; FLuc modulator: -1%; NPC1 prom act: 0%; Rab9 prom act: 23%

What do the screens show for `CCC(=O)Nc1ccc2c(c1)ncn2-c1ccc(C)cc1`?
ELG1 genotoxic: inconclusive; FLuc modulator: 8.5µM*; NPC1 prom act: 2.2µM*; Luc counter: 1%; Rab9 prom act: 2.5µM*; SMN2 splice enh: 8.9µM*

What do the screens show for `COc1cccc(OC)c1C(=O)Nc1ccc2c(c1)OCCO2`?
ELG1 genotoxic: -1%; FLuc modulator: -1%; NPC1 prom act: -2%; Luc counter: 13%; Rab9 prom act: -11%; SMN2 splice enh: 1%

What do the screens show for `Cc1c(/C=N/O)sc2ccccc12`?
ELG1 genotoxic: 1%; FLuc modulator: inconclusive; NPC1 prom act: -4%; Rab9 prom act: -1%

How did N#Cc1ccccc1NC(=O)C(=O)NCC(c1ccc2c(c1)OCO2)N1CCOCC1 (stereo not given) do in these assays?
FLuc modulator: 0%

What do the screens show for `O=C(Nc1cccc(-c2nn[nH]n2)c1)c1csc2c1CCCC2`?
ELG1 genotoxic: 3%; FLuc modulator: 11µM*; NPC1 prom act: 12%; Rab9 prom act: 7%

Bioassay records (PubChem BioAssay)
